Screens from PubChem BioAssay.
This is a sample that favours compounds with a hit; in the whole collection about 14% have one here.
USP17 inh: inhibitors of human USP17 deubiquitinase; purified USP17, Ub-rhodamine cleavage fluorescence, 3 h; 6.5% of 47,000 active; AID 1645855; inhibition, % at 50 µM; A8MUK1
Target sequence (A8MUK1 whole entry, looked up): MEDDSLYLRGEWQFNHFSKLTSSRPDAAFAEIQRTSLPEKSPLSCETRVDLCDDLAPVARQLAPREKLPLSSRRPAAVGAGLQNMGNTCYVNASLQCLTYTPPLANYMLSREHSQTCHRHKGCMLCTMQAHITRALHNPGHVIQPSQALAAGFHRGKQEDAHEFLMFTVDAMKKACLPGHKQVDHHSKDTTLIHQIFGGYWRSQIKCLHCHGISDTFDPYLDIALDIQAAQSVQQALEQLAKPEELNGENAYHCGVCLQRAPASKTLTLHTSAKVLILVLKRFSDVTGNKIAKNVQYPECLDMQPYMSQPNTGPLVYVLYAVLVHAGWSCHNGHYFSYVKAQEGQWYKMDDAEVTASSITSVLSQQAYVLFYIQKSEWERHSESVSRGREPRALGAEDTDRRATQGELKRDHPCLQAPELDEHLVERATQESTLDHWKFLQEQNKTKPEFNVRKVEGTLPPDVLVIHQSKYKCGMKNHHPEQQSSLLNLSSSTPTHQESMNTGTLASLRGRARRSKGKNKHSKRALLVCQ
USP10 inh: human USP10 deubiquitinase inhibition | 1.1% of 47,000 active | Q14694 | inhibition, % at 20 µM | AID 1645856 | purified USP10, Ub-rhodamine fluorescence, 60 min
USP28 inh: blocks human USP28 ubiquitin-rhodamine cleavage | purified USP28, Ub-rhodamine cleavage fluorescence, 30 min | inhibition, % at 25 µM | 3% of 47,000 active | AID 1645857
USP8 block: blocks human USP8 ubiquitin-rhodamine cleavage. purified USP8, Ub-rhodamine cleavage fluorescence, 30 min. inhibition, % at 20 µM. 4.2% of 47,000 active. AID 1645853
USP30 block: human USP30 deubiquitinase inhibition; Q70CQ3; purified USP30, Ub-rhodamine cleavage fluorescence; inhibition, % at 25 µM; 5.3% of 47,000 active
A number is an active result; - = inactive; . = no result shown. Rule as the data show it: active = inhibition above about 30%; inactive = the rest.

SMILES	USP17 inh	USP10 inh	USP28 inh	USP8 block	USP30 block
O=C(Cn1c(=O)n(Cc2ccccc2)c(=O)c2ncccc21)NCc1ccccc1Cl	86	51	-	50	-
O=C(CSc1nc2ccccc2c(=O)[nH]1)c1c[nH]c2ccccc12	-	-	-	-	-
CC(=O)Nc1ccc(NC(=O)N[C@H]2C[C@H]3CN(C)c4ccccc4CN3C2)cc1	-	-	31	-	-
Cc1c(C(=O)N2CCN(C)CC2)oc2c1C(=O)CCC2	-	-	-	-	-
Cc1ccc(NC(=O)c2ccc3c(c2)N(S(C)(=O)=O)CC3)cc1	51	-	50	-	-
O=[N+]([O-])c1ccc2[nH]cc(S(=O)(=O)Nc3ccc(F)cc3F)c2c1	-	-	-	-	-
COc1ccc(C(=O)CN2C(=O)N(c3cccc(C)c3)S(=O)(=O)c3ccccc32)cc1	-	-	-	-	-
COc1cccc2cc(C(=O)C3=C(O)C(=O)N(CCCN(C)C)C3c3ccco3)oc12 (centres undefined)	-	-	-	43.9	-
Cc1oc(CNS(=O)(=O)c2cc(Cl)cc(Cl)c2)nc1C(=O)N1CCCC1	-	-	-	-	-
O=C(Nc1ccc(Br)c(C(=O)c2ccccc2)c1)c1ccc(S(=O)(=O)N2CCc3ccccc3C2)cc1	-	-	-	-	-
COC(=O)c1ccccc1NC(=O)c1ccc(S(=O)(=O)N2CCCC2)cc1	-	-	-	-	43
CCCCNC(=O)c1cccc(Nc2cc(C)nc3nc(-c4cccnc4)nn23)c1	32	-	-	-	38
COc1ccc(C2C3=C(CC(C)(C)CC3=O)Nc3ccccc3N2C(=O)c2ccccc2)cc1 (centres undefined)	35	-	-	-	-
Nc1c(C(=O)Nc2ccc3c(c2)OCO3)sc2nc(-c3cccnc3)ccc12	61	-	33	-	-
Cc1c(C(=O)NCc2cccc(Br)c2)oc2c1-c1[nH]ncc1CC2	62	-	-	84	-
O=C(COc1ccc(F)cc1Br)N1CCSc2ccccc21	-	-	-	-	-
CCOC(=O)c1cc2c(ccn2-c2ccc(F)cc2)n1CC(=O)N1CCc2ccccc2C1	-	-	-	-	-
Cc1sc(NC(=O)c2ccc(S(=O)(=O)N(C)Cc3ccccc3)cc2)c(C(N)=O)c1C	-	-	-	31	-
O=C(NCCc1cccnc1)c1nc2c(s1)CCCN2C(=O)C1CC1	-	-	-	-	-
Cn1c(SCC(=O)NC2CCCC2)nnc1-c1ccc2c(c1)OCCO2	-	-	-	-	-
O=C(NCc1cccnc1)c1cnn2c(C(F)(F)F)cc(-c3ccc(F)cc3)nc12	36	-	-	-	56
COc1ccc(NC(=O)NCCN2CCN(c3ccc(Cl)cc3)CC2)cc1	-	-	-	-	-
CCN1CCCC1CNc1nc(-c2ccc(OC)cc2)nc2ccccc12 (centres undefined)	-	-	-	-	-
COc1cccc(CNC(=O)CSc2ncc3c(n2)-c2ccc(Cl)cc2N(C)S3(=O)=O)c1	-	-	-	-	-
CCOc1ccc2[nH]c(=O)c(-c3nc4ccc(C)cn4c3NC3CCCCC3)cc2c1	-	-	-	-	-
SMILES	USP17 inh	USP10 inh	USP28 inh	USP8 block	USP30 block
COc1ccc(C2CCNc3ccccc3N2)cc1 (centres undefined)	-	-	-	36.9	-
COc1cc(C(=O)Nc2nc3ccc(S(=O)(=O)N4CCCC4)cc3s2)cc(OC)c1OC	40.4	-	-	-	-
COCCn1c(C)cc(C(=O)COC(=O)c2ccc3c(c2)nc(C)n3-c2ccccc2)c1C	-	-	-	-	-
CN1CCN(C(CNC(=O)COc2ccc3ccccc3c2)c2ccc(F)cc2)CC1 (centres undefined)	-	-	-	-	-
CN1CCC(N(C)S(=O)(=O)c2ccc(NC(=O)c3cccc(OCc4ccccc4)c3)cc2)CC1	-	-	51.7	-	-
CCCN1CCN(c2ccc(C(=O)O)cc2NS(=O)(=O)c2ccccc2)CC1	-	-	-	74	-
CCOC(=O)c1noc2ncnc(N3CCc4ccccc43)c12	-	-	-	-	-
Cc1ccccc1-c1noc(COc2ccc(C(N)=O)cc2)n1	-	-	40.4	-	-
COc1cc2oc(=O)c(CC(=O)N3CCN(c4ncccn4)CC3)c(C)c2cc1OC	-	-	-	-	-
Cc1c(C)n(-c2ccc(Br)cn2)c2ncnc(NCCCO)c12	-	-	-	-	59.5
CC(=O)Nc1onc(C)c1-c1ccc(C)c(S(=O)(=O)Nc2cccc(C)c2)c1	-	-	-	-	-
Cc1ccc(S(=O)(=O)N2CCOC23CCN(C(=O)c2ccccc2)CC3)cc1	-	-	-	-	33
